Assay outcomes from PubChem BioAssay.
JMJD2A Tudor inh: qHTS Assay for Inhibitors of JMJD2A-Tudor Domain | AID 504339, 2011 | AlphaScreen JMJD2A-Tudor / H3K4me3 peptide binding | 4.4% of 390,000 active | Potency, µM (titrated, usually from 114 µM), for inactives: top-dose activity change, negative = inhibition, most hits filed as inhibitors; also: potency is read from the fitted curve at half-maximal effect; % is scaled to controls: 0 for no effect and ±100 for the full control effect; nearly all actives have a fitted effect of over 50% in size
JMJD2E inh: qHTS Assay for Inhibitors of Human Jumonji Domain Containing 2E (JMJD2E); AID 2147, 2009; JMJD2E catalytic domain, FDH-coupled NADH fluorescence (FDH is formaldehyde dehydrogenase); Potency, µM (doses to about 57.1 µM), inactives show at the top dose activity change, negative = inhibition, hits mostly inhibitors; 1.6% of 230,000 active; Lysine-specific demethylase 4E (Homo sapiens), B2RXH2; active = well fitted inhibition curve with a large enough effect, not every such curve was filed as active; inconclusive = small, poorly fitted or top-dose-only effect, or another doubt; inactive = no such curve, though single readings can be large or run the other way;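 also: potency is read from the fitted curve at half-maximal effect; 0% = wells with enzyme and -100% = buffer wells without enzyme; nearly all actives have a fitted effect of over 50% in size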
L3MBTL1 block: qHTS Assay for the Inhibitors of L3MBTL1 | Lethal(3)malignant brain tumor-like protein 1 (Homo sapiens), Q9Y468 | AlphaScreen L3MBTL1–H3K9me1 peptide binding | Potency, µM (series often up to 57.1 µM), for the others: at the top dose activity, negative = inhibition, usual class: inhibitors | 0.66% of 230,000 active | AID 485360, 2010; also: potency is read from the fitted curve at half-maximal effect; % is scaled to controls: 0 for no effect and ±100 for the full control effect; nearly all actives have a fitted effect of over 60% in size
Target sequence (Q9Y468 whole entry, looked up): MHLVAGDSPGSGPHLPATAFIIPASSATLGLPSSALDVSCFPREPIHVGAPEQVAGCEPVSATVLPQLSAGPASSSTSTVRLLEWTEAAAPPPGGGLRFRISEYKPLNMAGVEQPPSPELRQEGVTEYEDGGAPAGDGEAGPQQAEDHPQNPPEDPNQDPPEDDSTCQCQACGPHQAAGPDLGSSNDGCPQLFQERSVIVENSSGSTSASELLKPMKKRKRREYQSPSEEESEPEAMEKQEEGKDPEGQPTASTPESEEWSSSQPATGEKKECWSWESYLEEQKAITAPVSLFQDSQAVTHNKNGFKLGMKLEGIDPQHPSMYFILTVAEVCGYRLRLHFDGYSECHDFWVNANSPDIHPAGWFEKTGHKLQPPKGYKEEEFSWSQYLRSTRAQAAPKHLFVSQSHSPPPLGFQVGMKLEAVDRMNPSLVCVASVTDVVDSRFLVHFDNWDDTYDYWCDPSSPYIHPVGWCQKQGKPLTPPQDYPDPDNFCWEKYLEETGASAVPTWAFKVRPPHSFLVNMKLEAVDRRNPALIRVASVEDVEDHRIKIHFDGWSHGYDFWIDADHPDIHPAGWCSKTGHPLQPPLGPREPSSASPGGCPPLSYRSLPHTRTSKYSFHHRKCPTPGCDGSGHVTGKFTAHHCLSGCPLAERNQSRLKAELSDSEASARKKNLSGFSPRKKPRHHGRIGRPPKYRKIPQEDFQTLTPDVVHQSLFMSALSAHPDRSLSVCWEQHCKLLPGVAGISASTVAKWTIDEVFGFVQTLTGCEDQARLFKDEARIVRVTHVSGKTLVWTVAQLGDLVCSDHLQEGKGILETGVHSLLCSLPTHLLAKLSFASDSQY
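L3MBTL1 (50 nM) pre-complexed 30 min with biotinylated H3(1-15)K9me1 peptide (75 nM), then compounds added for 30 min at room temperature; AlphaScreen streptavidin donor/nickel chelate acceptor beads (10 ug/mL final) read after 30 min dark incubation.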
PI5P4K alpha inh: qHTS for Inhibitors of phosphatidylinositol 5-phosphate 4-kinase (PI5P4K) | max response, % | PI5P4Kalpha enzyme, ADP-Glo luminescence, 60 min; active compounds read low | Phosphatidylinositol 5-phosphate 4-kinase type-2 alpha (Homo sapiens), P48426 | 1.2% of 330,000 active; active = max response of -50% or lower; inconclusive = between -30% and -50%; inactive = -30% or higher; also: value at the top dose of about 77 µM; % is scaled to controls: 0 for no effect and ±100 for the full control effect
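Human PI5P4Kalpha with substrate in 0.038 M HEPES pH 7.4, 0.28 mM EGTA, 0.1% CHAPS, 5% DMSO; reaction started with 5 microM ATP (final), 60 min at room temperature. ADP formed read by ADP-Glo luminescence.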
HP1b chromo inh: HTS for Inhibitors of HP1-beta Chromodomain Interactions with Methylated Histone Tails. AID 540317, 2011. Chromobox protein homolog 1 (Homo sapiens), P83916. Potency, µM (highest dose often 114 µM), inactives show at the top dose activity change, negative = inhibition, actives largely listed as inhibitors. 0.56% of 390,000 active. AlphaScreen HP1-beta / biotin-H3K9me3 peptide binding; also: potency is read from the fitted curve at half-maximal effect; nearly all actives have a fitted effect of over 70% in size
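Compound inhibition of the preformed complex between 50 nM HP1-beta and 50 nM biotinylated H3K9me3 peptide was read by AlphaScreen. Buffer was PBS pH 7.4 with 0.01% Tween-20. Incubations ran 30 min at room temperature, with 10 ug/mL donor/acceptor beads.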
BAZ2B inh: qHTS Assay for Inhibitors of BAZ2B | AlphaScreen BAZ2B-H3K14Ac peptide displacement | Potency, µM (series often up to 114 µM), for inactives: at the highest dose activity change, negative = inhibition, actives largely listed as inhibitors | 4.4% of 360,000 active | AID 504333, 2011; also: potency is read from the fitted curve at half-maximal effect; % is scaled to controls: 0 for no effect and ±100 for the full control effect; nearly all actives have a fitted effect of over 60% in size
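AlphaScreen displacement of biotin-H3(5-23)K14Ac peptide (50 nM final) from BAZ2B (50 nM final) in PBS pH 7.4, 0.01% Tween-20; complex preformed 30 min RT, then compounds (top 110 uM) 30 min RT, beads 20 min dark.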
The depositor's hits bear a star; ? = inconclusive; nt = no result given; [ ] = remark or other dose. An excerpt weighted towards active compounds, which were near 5.7% of everything screened. Unless noted, calls follow the shape of the dose curve; as a rule, active = well fitted inhibition curve with a large enough effect; inconclusive = small, poorly fitted or top-dose-only effect; inactive = no such curve, though single readings can be large or run the other way.

SMILES | JMJD2A Tudor inh | JMJD2E inh | L3MBTL1 block | PI5P4K alpha inh | HP1b chromo inh | BAZ2B inh
COc1ccc(C=C2C(=O)NC(=S)NC2=O)cc1 | 89µM* | nt | nt | -64* | ? | nt
COC(=O)c1cn(S(=O)(=O)c2ccccc2)c2ccccc12 | 41% | nt | nt | 21 | 56% | 19%
OCCN1CCN(CCCN2c3ccccc3Sc3ccc(C(F)(F)F)cc32)CC1 | 79µM* | -12% | -6% | -7 | 10% | ?
CC1CC(O)[C@]2(O)[C@]13CC(=O)OC[C@@]2(C)[C@@](C)(O)C(=O)C3 (stereo partly specified) | nt | 4% | nt | nt | nt | nt
C[C@H]1CC[C@@H]2[C@@H](C)[C@H]3C(C[C@H]4C5CC[C@H]6C[C@@H](O)CC[C@]6(C)C5CC[C@]34C)N2C1 (stereo partly specified) | -6% | nt | nt | nt | 36% | nt
O=C(NC(=S)Nc1ccccc1N1CCCC1)c1ccccc1Br | nt | nt | nt | nt | nt | 11µM*
CNS(=O)(=O)c1ccc(-c2ccc(C=C3C(=O)NC(=O)NC3=O)o2)cc1 | -25% | nt | 2% | -20 | 72% | ?
O=C1C=C(N2CC2)c2ccccc2C1=O | nt | nt | nt | -66* | nt | nt
Fc1ccc(CCNCc2ccc(Cl)c(Cl)c2)cc1 | 7% | -9% | 20% | nt | 39% | 17%[57.1 µM]
O=C1NC(=O)N(Cc2cccs2)C(=O)/C1=C/c1ccc(N2CCOCC2)cc1 | -34% | ? | nt | -52* | 24% | ?
C[N+]1([O-])[C@@H]2CC[C@H]1CC(OC(=O)[C@@H](CO)c1ccccc1)C2 (stereo partly specified) | nt | 11%[25.5 µM] | nt | nt | nt | nt
COc1ccccc1CN1CCN(C(=O)COc2cccc(C)c2)CC1 | 32µM* | 8% | 4% | 2 | ? | 50µM*
O=C(NCCc1ccc(Cl)cc1)C(=O)NCC(c1cccs1)S(=O)(=O)c1cccs1 (stereo unspecified) | -5% | nt | nt | nt | 53% | 1%
C[C@H](N)[C@H](O)c1ccc(O)c(O)c1 | nt | 4.5µM* | nt | nt | nt | nt
NC[C@H](CP(=O)(O)O)c1ccc(Cl)cc1 | nt | -1% | nt | nt | nt | nt
NC[C@H](CS(=O)(=O)O)c1ccc(Cl)cc1 | nt | 9% | nt | nt | nt | nt
C[C@H]1[C@@H](O)[C@@H](C)/C=C\C=CCC\C=C/C=C\C=C/C=C[C@@H](O[C@H]2O[C@@H](C)[C@@H](O)[C@@H](N)[C@@H]2O)C[C@@H]2O[C@@](O)(C[C@@H](O)[C@H]2C(=O)O)C[C@@H](O)[C@@H](O)CC[C@@H](O)C[C@@H](O)C[C@@H](O)CC(=O)O[C@H]1C | nt | -22%[25.5 µM] | nt | nt | nt | nt
COP(=S)(OC)Oc1ccc(Sc2ccc(OP(=S)(OC)OC)cc2)cc1 | 113% | nt | nt | -64* | 139% | nt
CCCCCNc1c(C(=O)OCC)c(=O)[nH]c2ccccc12 | 56µM* | 4% | 5% | -1 | -14% | 9%
CCCCN1C(=O)/C(=C/C=C/c2ccco2)C(=O)NC1=S | 22µM* | -26% | 3.5µM* | -85* | 35µM* | 35µM*
C[C@]12CCC3C(C=CC4=CC(=O)CC[C@]43C)C1CC[C@]2(O)CCC(=O)O (stereo partly specified) | nt | -18% | nt | nt | nt | nt
COc1ccc(/C=N/N=C(/N)N[N+](=O)[O-])c(OC)c1 | -16% | ? | -3% | -12 | 14% | -1%
CCOc1ccc(C(C)=O)cc1Cc1c(O)[nH]c(=S)[nH]c1=O | 89µM* | nt | 40% | ? | ? | 4%
COc1ccccc1N1CCN(CCc2c[nH]c3cc4c(cc23)OCO4)CC1 | 25µM* | nt | nt | -14 | ? | nt
CCCCC(=O)C1C(=O)NC(=O)NC1=O | 56µM* | -7% | -6% | -14 | 21% | -30%
SMILES | JMJD2A Tudor inh | JMJD2E inh | L3MBTL1 block | PI5P4K alpha inh | HP1b chromo inh | BAZ2B inh
CC(C)c1ccc2oc(-c3ccc(NC(=O)c4cc5ccccc5o4)cc3)nc2c1 | 9% | nt | nt | nt | 36% | 6%
CCC(C)c1ccc(N2C(=O)NC(=O)/C(=C/c3cccn3CCOc3ccc(C)cc3)C2=O)cc1 (stereo unspecified) | -25% | -8% | 5% | -58* | 23% | -9%
O=c1[nH]c(=S)n(-c2ccccc2)c(O)c1C=NCCN1CCNCC1 | 0% | nt | nt | 5 | 49% | 8%
CCC1CN2CCC1CC2C(O)c1ccnc2ccccc12 (stereo unspecified) | nt | 4% | nt | nt | nt | nt
O=C1c2ccccc2-c2cccc3cccc1c23 | 56µM* | -1% | nt | -19 | 2% | nt
COc1ccc(-c2noc(=O)n2Cc2cc(C)ccc2C)cc1 | 42% | 0% | -7% | 14 | 56% | -20%
O=C(Nc1ccc2oc(-c3cccnc3)nc2c1)c1ccc(-c2cccc(Cl)c2)o1 | 79µM* | nt | nt | nt | ? | 56µM*
c1cncc(CNC2CCCC2)c1 | ? | 22µM* | 7% | -1 | 39% | ?
CCCNC(=O)NC(=O)COc1ccc(-c2ccc(C#N)cc2)cc1 | -9% | ? | -4% | 1 | 31% | -2%
CCOC(=O)c1cnc2c(ccc3ccccc32)c1Nc1ccc(N(C)C)cc1 | 11µM* | nt | nt | nt | 10µM* | 6.3µM*
COC(=O)C1=C(c2ccc(OCc3ccccc3)cc2)C[C@@H]2CC[C@H]1N2C(=O)NCc1ccc(N(C)C)cc1 | ? | nt | -7% | 9 | 42% | 8.9µM*
COc1ccc2[nH]c(C)c(CCNCc3cc(OC)c4c(c3)OCO4)c2c1 | 1.3µM* | nt | -6% | -4 | ? | 45µM*
CC1=CCCC2C1(C)CCC(C)C2(C)CC/C(C)=C/C[n+]1cn(C)c2c(N)ncnc21 (stereo unspecified) | nt | -6% | nt | nt | nt | nt
CC/C(=N\Nc1cccc2ccccc12)c1c(O)[nH]c(=O)[nH]c1=O | 79µM* | ? | -9% | ? | -14% | ?
O=C(Cc1ccccc1)N1CCN(Cc2cccc(Cl)c2)CC1 | 3.2µM* | nt | 21%[2.29 µM] | 5 | ? | ?
CCCCN1C(=O)/C(=C\c2ccco2)C(=O)N(CCc2ccccc2)C1=O | ? | -6% | ? | -82* | ? | 35µM*
Cn1c(=O)c2c(nc(N/N=C/c3c(O)n(-c4ccccc4)c(=S)[nH]c3=O)n2C)n(C)c1=O | ? | 25µM* | 9% | 1 | -2% | -11%
CCN1C[C@@]2(COC)CC[C@H](O)[C@@]34[C@@H]2C[C@@H]([C@@H]13)[C@]1(O)C[C@@H](OC)C2C[C@H]4[C@H]1[C@H]2OC(C)=O | nt | 7%[25.5 µM] | nt | nt | nt | nt
CN1C(=O)CCS(=O)(=O)[C@@H]1c1ccc(Cl)cc1 | nt | 0%[25.5 µM] | nt | nt | nt | nt
Cc1ccc2c(c1)NP(=S)(Oc1ccccc1)N2 (stereo unspecified) | -25% | nt | nt | -8 | -17% | nt
C=CCn1cc(C=C2C(=O)N(C)C(=O)N(C)C2=O)c2ccccc21 | -11% | nt | nt | -1 | 43% | 5%
C[N+]1(C)CCN(c2ccccc2)CC1 | 45µM* | -26% | 1% | -2 | 0% | -32%
